Screens (PubChem BioAssay)
Shown is part of a subset that was picked to be rich in hits.
MgrA DNA FP: S. aureus MgrA-DNA binding modulation; fluorescence polarization; AID 602314; 0.13% of 84,000 active; inhibition, % (concentration not given with the values); in the data active means inhibition above about 30%, passing the limit was not always enough;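 further: 0% = protein plus DNA without compound and 100% = DNA alone without protein; higher means less MgrA bound to DNA so lower polarization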
* hit, by the source's call.

SMILES	MgrA DNA FP
O=C1NC(=S)NC(=O)C1=Cc1ccncc1	2
O=C1NC(=O)N(c2ccccc2)C(=O)/C1=C/c1ccco1	17
COc1ccc(CCNC2CCCCC2C)cc1OC (stereo not given)	-2
COC(=O)C1=CN2C(C=C1)C(C(=O)OC)(C(=O)OC)[C@@H](c1cccnc1)[C@@H]2C#N (stereo not given in full)	52*
CCc1cc(OC(=O)N(C)C)nc(-c2ccc(F)c(Cl)c2)n1	2
COc1cc(C(=O)OC2CC3CCC(C2)N3C)ccc1O (stereo not given)	2
CN1CCc2c(C#N)c(N)n(N)c(=S)c2C1	161*
C/C(=C\c1cccc([N+](=O)[O-])c1)[N+](=O)[O-]	-4
CN1CCc2c(C#N)c(Cl)nc(NCc3ccccc3)c2C1	-1
C=CCN1CCN(C(=O)Cc2cccc(C)c2)CC1	-3
C=CCN1C(=O)NC(=O)/C(=C/c2cn(Cc3ccc(Cl)cc3)c3ccccc23)C1=O	0
CN1CCc2[nH]c(=S)c(C#N)c(-c3ccccc3)c2C1	10
CCCCn1c(C)c(C(=O)OCC)c2cc(OC(=O)c3cccc(Cl)c3)c3ccccc3c21	0
CN(C)C(=O)Oc1ccc(C2SCCS2)cc1	-2
CCOC(=O)C1CCN(/C=C2/C(=O)NC(=O)N(Cc3ccco3)C2=O)CC1	29*
